# Experimental data as given in PubChem BioAssay AID1347076 (National Center for Advancing Translational Sciences (NCATS), 2019).
# Screen size: about 400,000 compounds; about 13,000 (3.2%) were called active. Another 18% or so got no clear call; they are omitted. This is one part of a sample in which actives are shown more often than they occur. Unmarked numbers belong to inactive results. Calls come from the whole dose curve; as a rule, active = well fitted cell-killing curve with a large enough effect; inconclusive = small, poorly fitted or top-dose-only effect, or effect the other way; inactive = flat fitted curve, though single readings scatter.
# Test: qHTS assay for MDR1-selective chemotherapeutics: Primary screen using the drug-selected MDR subline cells KB-V1; note: nearly all actives have a fitted effect of over 60% in size
# Conditions: KB-V1 MDR cells viability, CellTiter-Glo, 72 h; series mostly up to 46.1 µM; activity change, negative = cytotoxicity: at the top concentration
# Source text: A prime difficulty in effectively treating cancer is the development of cellular resistance to multiple structurally unrelated anticancer drugs, a phenomenon known as multidrug resistance (MDR). […] Numerous strategies to overcome P-gp-mediated MDR have been explored, including the design of drugs that evade recognition and efflux, and development of inhibitors to block efflux and restore drug accumulation. […] An alternative approach is to exploit resistance by identifying drugs that target MDR cells over the non-resistant parental cells from which they were selected. […] The development of MDR1-selective agents represents a new strategy for resolving multidrug resistance, as it remains a long-standing clinical challenge for cancer chemotherapy.
# Our goal is to identify compounds that selectively kill P-gp-expressing MDR cells. We will identify MDR1-selective compounds by comparing toxicity of compounds in the screening library against parental, drug-naive (KB-3-1) adenocarcinoma cells as well as their drug-selected MDR sub-line (KB-V1). The differential toxicity of compounds against these two cell lines will be used to identify MDR1-selective compounds, whose cytotoxicity is potentiated, rather than diminished, by P-gp expression. This assay will be utilized to conduct a quantitative high-throughput screen (qHTS) in collaboration with the NIH Chemical Genomics Center to identify selective agents, and probe hits arising from the screen will be validated using secondary assays and characterized through a well-established follow-up research program. This screen was run against the entire NCGC library collection of about 400,000 compounds.
# NIH Molecular Libraries Probe Production Network [MLPCN]
# NIH Chemical Genomics Center [NCGC]
# PI: Michael Gottesman, National Cancer Institute, NIH
# Briefly, 5 microL of media containing either KB-V1 cells (columns 1-2, 4-48) are dispensed into Greiner white, treated solid-bottom 1536-well assay plates (media-only control is added to column 3). Compounds are then transferred via Kalypsys pin tool equipped with 1536-pin array (10 nL slotted pins, V&P Scientific, San Diego, CA). Following addition of compound, the plates are incubated at 37 degrees C for 72 hours. CellTiter-Glo (2.5 µL/well) is then added, and the plates are read in a ViewLux reader (Perkin-Elmer, clear luminescence filter, 1 second exposure, 1x binning) following a 10 minute incubation. All cells are dispensed in DMEM phenol-red free media containing 10% FBS.
# Library plates were screened starting from the lowest and proceeding to the highest concentration. Vehicle-only plates, with DMSO being pin-transferred to columns 5-48, will be inserted uniformly at the beginning and the end of each library in order to monitor and record any shifts in the background, which can be affected by reagent dispensers or loss in enzyme activity over time. Screening data will be corrected, normalized, and concentration-effect relationships will be derived by using publicly-available NCGC, NCATS curve fitting algorithms (http://ncgc.nih.gov/pub/openhts).
# % is set by controls: 0 for no effect and ±100 for the full control effect; potency is the fitted concentration of half-maximal effect.
SMILES,"activity change, negative = cytotoxicity [%]",Potency
O=C(OC1CC2CC1[C@H]1CCCCN1C2=O)N1CCOCC1 (stereo partly drawn),17.6,–
CN(C)CCNC(=O)Nc1cccc(Cl)c1Cl,-2.58,–
CCc1nc2c(OCCOc3ccccc3)cccn2c1N(C=O)Cc1ccc(OC)cc1,-23,–
COc1ccccc1CNc1nc(Nc2ccccc2Cl)c2sccc2n1,-8.34,–
Cc1ccccc1CNC(=O)CSc1nnc(C)c2c(C)n(-c3ccccc3)nc12,-1.14,–
NS(=O)(=O)c1ccc(CCNC(=O)CCCCCn2c(=O)[nH]c3ccccc3c2=O)cc1,22.6,–
Nc1cc(C(F)(F)F)ccc1N1CCOCC1,–,20.6 µM (active)
O=C(c1cnn(-c2ccc(F)cc2)c1-n1cccc1)N1CCN(c2ccc(F)cc2)CC1,–,23.1 µM (active)
CNCC(O)CN1CCN(c2ccccc2OC)CC1 (stereo not drawn),-1.79,–
CC(=O)c1ccc(N2CCN(C(=O)c3ccc(Cl)c(S(=O)(=O)NC4CC4)c3)CC2)c(F)c1,6.94,–
Cc1cccc(C)c1N1CCN(S(=O)(=O)N2CCOCC2)CC1,–,16.4 µM (active)
COc1ccc(C(=O)NCC2CCCO2)cc1S(=O)(=O)NCc1ccc(Cl)cc1 (stereo not drawn),-13.3,–
COc1ccc(-c2cc(NCc3ccc(F)cc3)n3cnnc3n2)cc1,-27.6,–
O=C(Nc1cc2ccccc2oc1=O)C1CCCCC1,13.7,–
COc1ccccc1Oc1ccc(S(=O)(=O)Nc2cccnc2)cc1,–,2.59 µM (active)
CCc1cc(=O)oc2cc(OCC(=O)N3CCCc4ccccc43)ccc12,-23.3,–
CCC(=O)Nc1ccc(C(=O)CSc2nnc(CNc3ccc(Cl)cc3)o2)cc1OC,–,14.6 µM (active)
CN(c1ccccc1)S(=O)(=O)c1cc(C(=O)N2CCN(c3ncccn3)CC2)ccc1Cl,–,2.91 µM (active)
C[C@H](CO)N1C[C@H](C)[C@@H](CN(C)C(=O)C2CCCCC2)OCc2cnnn2CCCC1=O,0,–
COc1cccc(CNC(=O)CN2C(=O)CCc3cc(S(=O)(=O)N4CCOCC4)ccc32)c1,-9.66,–
COc1cc(Cl)c(C)cc1Nc1nnc(-n2nc(C)cc2C)c2ccccc12,-12.2,–
CC(C)c1ccc(-c2noc(C3CCCN(S(C)(=O)=O)C3)n2)cc1 (stereo not drawn),–,18.4 µM (active)
COc1cc(C(=O)N(Cc2ccc(N(C)C)cc2)C2CCS(=O)(=O)C2)cc(OC)c1OC (stereo not drawn),11.3,–
COc1cc2ccccc2cc1C(=O)Nc1ccc(S(=O)(=O)Nc2cc(C)on2)cc1,-2.9,–
CCCCC(=O)N(C)c1c(CC)nc2c(OCc3ccc(S(C)(=O)=O)cc3)cccn12,-12.7,–

SMILES,"activity change, negative = cytotoxicity [%]",Potency
CCCCCc1c(Cc2ccccc2)ncn1CCc1ccccc1OC,-27.9,–
CCCCN1CC(N2CCN(Cc3cccc(C)c3)CC2)CS1(=O)=O (stereo not drawn),-5.98,–
O=c1c2c(nc3n1CCCCC3)sc1c(O)cccc12,-5.57,–
CCOc1ccccc1CNS(=O)(=O)c1cc(-c2cc(C)no2)ccc1C,-25.9,–
Cc1ccc(C(=O)c2c(NC(=O)c3ccccc3)sc(C)c2C)cc1,–,9.2 µM (active)
CN(C)c1cccc(C(=O)Nc2nc3ccc(S(=O)(=O)NC(C)(C)C)cc3s2)c1,–,20.6 µM (active)
COc1cc(NC(=O)C2=C(C)OCCS2)c(Cl)cc1C(=O)NCCCN1CCCC(C)C1 (stereo not drawn),-18.3,–
CO[C@@H]1CN(C)C(=O)c2cc(NC(=O)Nc3cc(F)ccc3F)ccc2OC[C@H](C)N(C(=O)c2ccccn2)C[C@@H]1C,5.61,–
CC(C)(C(=O)N1CCC1(C)C(=O)NS(=O)(=O)c1ccc(Br)cc1)c1ccccc1 (stereo not drawn),5.43,–
O=C(Nc1ccc(F)cc1)c1ccc(S(=O)(=O)NCc2cccnc2)cc1,0,–
CN(C(=O)CSc1nnnn1-c1ccccc1)C1CCCCC1,-7.24,–
Cc1cc(C(=O)CSc2nc(N)cc(=O)[nH]2)c(C)n1CCc1ccc(Cl)cc1,3.44,–
O=C(OCc1nc2ccccc2[nH]1)C1CCCCC1,27.9,–
Cc1ccc(-c2c(N)nc3ncccn23)cc1,3.58,–
Cc1ccccc1-c1ccc2c(c1)O[C@@H](CN(C)Cc1ccc(C(=O)O)cc1)[C@@H](C)CN([C@H](C)CO)S2(=O)=O,-0.477,–
CCN(c1ccccc1)S(=O)(=O)c1ccc(NC(=O)C(C)(C)C)cc1,–,11.6 µM (active)
CCOc1ccc(NC(=O)c2cnn(-c3ccccc3)c2-n2cccc2)cc1,-13.3,–
COc1cc(CNc2ncnc3c2ncn3[C@H]2CN(Cc3cccs3)C[C@@H](CO)O2)cc(OC)c1OC,4.08,–
O=C(NCc1ccco1)c1cccc(-c2ccc3nncn3c2)c1,-11.8,–
COc1ccc(C(=O)N2CCCCC2c2cc(C(=O)Nc3ccc(F)c(Cl)c3)no2)cc1 (stereo not drawn),-11.6,–
CCOC(=O)[C@]12CCCC=C1N(CCC1=CCCCC1)C(=O)[C@H](CC(=O)N1CCOCC1)C2,-33,–
O=S1(=O)CC(N2CCN(CCO)CC2)CN1C1CCCC1 (stereo not drawn),-0.341,–
Cc1cccc(Nc2nc(-c3ccccc3)cs2)n1,3.01,–
CCN(CC)C(=O)C1=C(C)N(Cc2ccc(F)cc2)C(=O)C(CC(=O)NCc2cccc3ccccc23)C1 (stereo not drawn),-7.48,–
CNc1cc(-c2c(OC)cccc2OC)ncn1,4.08,–

SMILES,"activity change, negative = cytotoxicity [%]",Potency
Cc1ccn(CC(=O)N2N=C(C(F)F)CC2(O)C(F)F)n1 (stereo not drawn),13.8,–
CCOC(=O)c1cn(Cc2cccc(C)c2)nn1,10.5,–
CC(=O)Nc1ccc2nc(SCCOc3cc(C)cc(C)c3)sc2c1,-6.54,–
O=C(Nc1ccc2c(c1)CCC2)c1cccc(S(=O)(=O)Nc2ccccc2Cl)c1,–,20.6 µM (active)
N#Cc1ccc(C(C(=O)NCc2ccccc2)n2c(=O)c(-c3ccco3)nc3ccccc32)cc1 (stereo not drawn),-9.55,–
COc1ccc(CCNC(=O)Cn2c(=O)n(-c3ccccc3)c(=O)c3c(C)c(C)sc32)cc1OC,5.28,–
COc1ccc(-c2cc(NC=O)c3ncc(-c4cccc(C(=O)N(C)C)c4)n3c2)c(OC)c1,6.08,–
Cc1cccc(C)c1NC(=O)COC(=O)c1c(C)nn(-c2ccccc2)c1C,-18.2,–
Cc1ccc(C)c2sc(NC(=O)c3ccc(S(=O)(=O)N4CCCC4)cc3)nc12,8.13,–
O=c1oc2ccccc2cc1-c1cn(-c2ccccc2)c(=S)[nH]1,–,5.8 µM (active)
C=CCNC(=O)CSc1nc2scc(-c3ccco3)c2c(=O)n1CC=C,-16.8,–
O=C(Nc1ccc(NC(=O)c2cccs2)cc1)c1ccc2ccccc2c1,1.68,–
COc1ccc(C(=O)Nc2onc3c2CCCC3)cc1,-22.3,–
CCC(C)C(CO)NC(=O)/C=C/[C@H]1O[C@@H](n2cnc3c(NC(=O)c4ccccc4)ncnc32)[C@H](O)[C@@H]1O (stereo partly drawn),0,–
COc1ccc(NC(=O)C(c2ccncc2)n2c(=O)c(-c3cc4ccccc4[nH]3)nc3ccccc32)cc1 (stereo not drawn),-0.812,–
CSc1ccccc1C(=O)NCc1ccccc1,5.79,–
Cc1cccc(C(=O)Nc2ccccc2N2CCN(c3ccc(F)cc3)CC2)c1,-30.1,–
Fc1ccc(CSc2nnc(-c3cc4c(s3)-c3ccccc3CC4)o2)cc1,–,20.6 µM (active)
CC(=O)OC[C@@H]1CN(Cc2ccccc2)C[C@H](n2cnc3c(NCc4ccco4)ncnc32)O1,1.69,–
CCCC(=O)N1CCC1(C)C(=O)Nc1ccc(-n2cncn2)cc1 (stereo not drawn),5.17,–
COc1cc(C(=O)Nc2ccc(OCc3cc(=O)n4cc(C)sc4n3)cc2)cc(OC)c1OC,28,–
CCCC(=O)Nc1ccc2oc(-c3ccc(O)c(Br)c3)nc2c1,0,–
COc1cc(OC)c(NC(=O)N2CC3CCCN3c3ccccc32)cc1Cl (stereo not drawn),-18,–
O=C(Cn1nc(C(F)(F)F)c2c1CCC2)NCc1ccc(F)cc1,–,11.6 µM (active)
Cc1ccc(-c2cnc(C(O)c3cc(Cl)cc(Cl)c3)[nH]2)cc1 (stereo not drawn),-1.01,–

SMILES,"activity change, negative = cytotoxicity [%]",Potency
Cc1ccc([C@@H]2CC(=O)[C@@H]3CN(S(=O)(=O)c4ccc(C)cc4)[C@H](c4ccccc4F)C[C@@H]3N2S(=O)(=O)c2ccc(Cl)cc2)cc1,2.77,–
COC(=O)c1ccccc1NC(=O)Cn1c(=O)cc(C)c2c(C)nn(-c3cccc(Cl)c3C)c21,3.13,–
Cc1nn(-c2ccccc2)c(-n2cccc2)c1C(=O)O,0.327,–
Cn1c(=O)c2c(nc(Oc3ccc(C#N)cc3)n2Cc2ccc(Cl)cc2Cl)n(C)c1=O,4.58,–
O=C(C[C@H]1C[C@H]2c3cc(NS(=O)(=O)c4ccc(F)cc4)ccc3O[C@H]2[C@H](CO)O1)NCc1cc(F)ccc1F,5.71,–
Cc1ccc(C(=O)c2coc3ccc(O)c(CN(C)C)c23)cc1,6.06,–
CC(Cc1cccs1)NC(=O)c1cccc(Cl)c1 (stereo not drawn),-0.81,–
CC(=O)/C(=N\Nc1ccc(Cl)cc1Cl)Sc1cccc2cccnc12,–,18.4 µM (active)
COc1cc(CNC(=O)c2cc3n(n2)CCCN(Cc2cccc(F)c2)C3=O)cc(OC)c1OC,1.03,–
Cc1cccc(C(=O)Nc2ccc(-c3nc4ccccc4s3)c(C)c2)c1,17.3,–
CC1(C2CC2)NC(=O)N(CC(=O)N2CCN(c3ccccc3F)CC2)C1=O (stereo not drawn),-20.2,–
CC1(C)C=Cc2c(ccc(C(=O)/C=C/c3ccccc3)c2O)O1,0,–
COc1cccc(CNC(=O)c2ccc3c(Cl)c4c(nc3c2)CCCC4)c1,-11.6,–
Cc1ccc(CCNC(=O)CN2C(=O)CSc3ccc(S(=O)(=O)N4CCOCC4)cc32)cc1,15.4,–
CCCc1nc2ccccc2c(=O)n1NC(=O)c1c(O)c2ccccc2[nH]c1=O,–,7.31 µM (active)
Cc1cc(C)cc(NS(=O)(=O)c2ccc3[nH]cc(C(=O)N4CCCCC4)c(=O)c3c2)c1,6.52,–
COCOCCn1cc(CN2CCS(=O)(=O)N(Cc3ccc(-c4cccc(N(C)C)c4)cc3)C(CC(C)C)C2=O)nn1 (stereo not drawn),11.8,–
CCC(=O)N1CCc2cc(Br)cc(S(=O)(=O)CCC(=O)NCCc3ccc(OC)c(OC)c3)c21,0,–
CCOc1ccccc1N(CC)C(=O)Nc1cn(C)c(=O)c2ccccc12,2.28,–
Cc1cc(Cl)ccc1OCCCC(=O)NCc1ccncc1,–,16.4 µM (active)
COc1ccc(C(=O)C(OP(=O)(OC)OC)c2ccccc2OC)cc1 (stereo not drawn),-16.5,–
Cc1cccc(CN2CCN(C3CN(Cc4ccccc4)S(=O)(=O)C3)CC2)c1 (stereo not drawn),1.24,–
CSc1nc(-c2ccccc2)nc(C(Cl)Cl)n1,–,11.6 µM (active)
